Outcome and AC50 data for 4 compounds are collected here from PubChem BioAssay (EPA / NIEHS).

Broadly, the AC50 is the concentration giving half of the maximal activity seen.

Read-out in assay [1]: Epidermal growth factor receptor (EGFR), EGFR (gene 1956)
Description: BSK_hDFCGF_EGFR: BioMAP Diversity Plus: hDFCGF Assay for Epidermal growth factor receptor (EGFR) Biomarker Activity (AID 2283057). The conditions noted are these: primary human foreskin fibroblasts; actives raise or lower the signal. In a few lines: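 EGFR levels by ELISA in human dermal fibroblast cultures, 24 h post-treatment, fitted bidirectionally versus DMSO. Parallel wells stained with sulforhodamine B to detect overt cytotoxicity.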

Read-out in assay [2]: Interleukin-8 (IL8), CXCL8 (gene 3576)
Nature of the assay: BSK_hDFCGF_IL8: BioMAP Diversity Plus: hDFCGF Assay for Interleukin-8 (IL8) Biomarker Activity (AID 2283058). The note with it: primary human foreskin fibroblasts; actives raise or lower the signal. In a few lines: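 Primary human foreskin fibroblasts (hDFCGF system) dosed with chemical; IL-8 measured by ELISA 24 hours later. Bidirectional curve fitting relative to DMSO baseline; cytotoxicity tracked in parallel cultures by SRB total protein staining.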

The nature of assay [3]: BSK_hDFCGF_Proliferation: Cell Proliferation Assessment in the BioMAP Diversity Plus: hDFCGF Assay (AID 2283059).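 Note: curves fitted for both rise and fall of signal versus DMSO baseline.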 The conditions noted are these: primary human foreskin fibroblasts. In a few lines:
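Sub-confluent human foreskin fibroblast cultures receive test chemical […]. Relative cell number is quantified by sulforhodamine B staining (0.1%, after 10% TCA fixation) at 560 nm, with bidirectional fitting referenced to DMSO.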

Read-out in assay [4]: Macrophage colony-stimulating factor (MCSF), CSF1 (gene 1435)
Nature of the assay: BSK_hDFCGF_MCSF: BioMAP Diversity Plus: hDFCGF Assay for Macrophage colony-stimulating factor (MCSF) Biomarker Activity (AID 2283060). The conditions noted are these: primary human foreskin fibroblasts; actives raise or lower the signal. In a few lines:
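Human foreskin fibroblast primary cultures; M-CSF measured by ELISA 24 hours after chemical dosing. Bidirectional fitting relative to DMSO, with overt cytotoxicity tracked by parallel SRB total-protein staining (0.1% SRB, 10% TCA fixation, 560 nm).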

Assay [5] in a line: BSK_hDFCGF_SRB: Viability Assessment in the BioMAP Diversity Plus: hDFCGF Assay (AID 2283061).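 Note: cells exposed to compound for 24 h before the read.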 The conditions noted are these: primary human foreskin fibroblasts. In a few lines:
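Human foreskin fibroblasts in 96-well plates were treated 24 h. Total protein was measured by 0.1% SRB staining after 10% TCA fixation, read at 560 nm. Data were fitted bidirectionally against DMSO.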

Read-out in assay [6]: TIMP metallopeptidase inhibitor 1 (TIMP1), TIMP1 (gene 7076)
Description: BSK_hDFCGF_TIMP1: BioMAP Diversity Plus: hDFCGF Assay for TIMP metallopeptidase inhibitor 1 (TIMP1) Biomarker Activity (AID 2283062). The note with it: primary human foreskin fibroblasts; actives raise or lower the signal. In a few lines:
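Human foreskin fibroblast primary cultures dosed for 24 h; secreted/surface TIMP-1 quantified by ELISA. Bidirectional curve fitting against DMSO baseline; cytotoxicity tracked in parallel cultures by SRB total-protein staining.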

Read-out in assay [7]: Monokine induced gamma interferon (MIG), CXCL9 (gene 4283)
Description: BSK_hDFCGF_MIG: BioMAP Diversity Plus: hDFCGF Assay for Monokine induced gamma interferon (MIG) Biomarker Activity (AID 2283063). The conditions noted are these: primary human foreskin fibroblasts; actives raise or lower the signal. In a few lines: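 MIG/CXCL9 measured by ELISA 24 h after dosing primary human skin fibroblasts. Activity fitted in both directions against DMSO controls. Cytotoxicity was checked in parallel cultures by SRB staining read at 560 nm.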

Read-out in assay [8]: Matrix Metallopeptidase 1 (MMP1), MMP1 (gene 4312)
Description: BSK_hDFCGF_MMP1: BioMAP Diversity Plus: hDFCGF Assay for Matrix Metallopeptidase 1 (MMP1) Biomarker Activity (AID 2283064). The conditions noted are these: primary human foreskin fibroblasts; actives raise or lower the signal. In a few lines: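 ELISA read-out of MMP1 from human foreskin fibroblasts (primary skin cells), 24 h post-dose. Gain or loss of signal was fitted bidirectionally versus DMSO negative control; cytotoxicity was checked by SRB in parallel cultures.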

Read-out in assay [9]: Vascular cell adhesion molecule 1 (VCAM1), VCAM1 (gene 7412)
Nature of the assay: BSK_hDFCGF_VCAM1: BioMAP Diversity Plus: hDFCGF Assay for Vascular cell adhesion molecule 1 (VCAM1) Biomarker Activity (AID 2283065).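 For AC50: VCAM-1 protein level quantified by ELISA after 24 h chemical exposure.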 The conditions noted are these: primary human foreskin fibroblasts; actives raise or lower the signal. In a few lines:
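Human foreskin fibroblast primary cells dosed with chemical, VCAM-1 measured by ELISA at 24 h. Bidirectional curve fitting relative to DMSO as negative control/baseline.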

Read-out in assay [10]: Plasminogen activator inhibitor-1 (PAI1), SERPINE1 (gene 5054)
Description: BSK_hDFCGF_PAI1: BioMAP Diversity Plus: hDFCGF Assay for Plasminogen activator inhibitor-1 (PAI1) Biomarker Activity (AID 2283066). The conditions noted are these: primary human foreskin fibroblasts; actives raise or lower the signal. In a few lines: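 PAI-1 levels in human dermal foreskin fibroblasts were quantified by ELISA 24 h after dosing, with gain or loss analysed against DMSO. Overt cytotoxicity was checked by sulforhodamine B total-protein staining in parallel cultures.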

Read-out in assay [11]: Intercellular Adhesion Molecule 1 (ICAM1), ICAM1 (gene 3383)
Description: BSK_KF3CT_ICAM1: BioMAP Diversity Plus: KF3CT Assay for Intercellular Adhesion Molecule 1 (ICAM1) Biomarker Activity (AID 2283067). The conditions noted are these: primary human keratinocytes with fibroblasts; actives raise or lower the signal. In a few lines:
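Human keratinocyte–foreskin fibroblast co-culture was treated for 24 h. Cell-surface ICAM-1 was quantified by ELISA, fitted bidirectionally relative to DMSO. Cytotoxicity was checked in parallel cultures by SRB total-protein staining.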

Read-out in assay [12]: Interferon-gamma inducible Protein 10 (IP10), CXCL10 (gene 3627)
Nature of the assay: BSK_KF3CT_IP10: BioMAP Diversity Plus: KF3CT Assay for Interferon-gamma inducible Protein 10 (IP10) Biomarker Activity (AID 2283068). The note with it: primary human keratinocytes with fibroblasts; actives raise or lower the signal. In a few lines: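 ELISA read-out of IP-10 after 24 h chemical dosing of human skin primary co-culture (keratinocytes, foreskin fibroblasts). Gain or loss of signal relative to DMSO, bidirectional curve fit.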

Assay [13] is described as follows: BSK_KF3CT_SRB: Viability Assessment in the BioMAP Diversity Plus: KF3CT Assay (AID 2283069).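 Note: read 24 h after compound addition.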 The note with it: primary human keratinocytes with fibroblasts. In a few lines:
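SRB read-out at 560 nm (0.1% stain, TCA-fixed cells) gauges overt cytotoxicity in a human skin keratinocyte–fibroblast co-culture 24 h post-dosing. Signal change was fitted bidirectionally relative to DMSO control.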

Read-out in assay [14]: Interleukin-1 alpha (IL1a), IL1A (gene 3552)
Description: BSK_KF3CT_IL1a: BioMAP Diversity Plus: KF3CT Assay for Interleukin-1 alpha (IL1a) Biomarker Activity (AID 2283070). The conditions noted are these: primary human keratinocytes with fibroblasts; actives raise or lower the signal. In a few lines: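 Primary skin co-culture (keratinocytes, foreskin fibroblasts), 24 h exposure; ELISA for IL-1a; bidirectional curve fit vs DMSO.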

Read-out in assay [15]: Transforming growth factor beta 1 (TGFb1), TGFB1 (gene 7040)
Nature of the assay: BSK_KF3CT_TGFb1: BioMAP Diversity Plus: KF3CT Assay for Transforming growth factor beta 1 (TGFb1) Biomarker Activity (AID 2283072). The note with it: primary human keratinocytes with fibroblasts; actives raise or lower the signal. In a few lines: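 ELISA quantifies TGF-b1 at 24 h post-dose in a primary human skin co-culture of keratinocytes and fibroblasts, with gain or loss judged against DMSO. Parallel SRB total-protein staining flags overt cytotoxicity.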

Read-out in assay [16]: C-C motif chemokine 2 (Homo sapiens) (UniProt P13500)
Description: BSK_KF3CT_MCP1: BioMAP Diversity Plus: KF3CT Assay for Monocyte Chemoattractant Protein 1 (MCP1/CCL2) Biomarker Activity (AID 2283073). The note with it: primary human keratinocytes with fibroblasts; actives raise or lower the signal. In a few lines:
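Human keratinocyte–foreskin fibroblast co-culture; MCP-1 measured by ELISA 24 h after dosing. Bidirectional fit vs DMSO; cytotoxicity tracked by SRB total protein in parallel cultures.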

Read-out in assay [17]: Matrix Metallopeptidase 9 (MMP9), MMP9 (gene 4318)
Nature of the assay: BSK_KF3CT_MMP9: BioMAP Diversity Plus: KF3CT Assay for Matrix Metallopeptidase 9 (MMP9) Biomarker Activity (AID 2283074).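 For AC50: MMP9 protein level quantified by ELISA in the co-culture.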 The note with it: primary human keratinocytes with fibroblasts; actives raise or lower the signal. In a few lines:
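ELISA read-out of MMP-9 at 24 h post-dosing in a co-culture of human skin keratinocytes and foreskin fibroblasts. Gain or loss of signal was fitted in both directions against DMSO.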

Read-out in assay [18]: urokinase plasminogen activator (uPA), PLAU (gene 5328)
Description: BSK_KF3CT_uPA: BioMAP Diversity Plus: KF3CT Assay for urokinase plasminogen activator (uPA) Biomarker Activity (AID 2283075). The note with it: primary human keratinocytes with fibroblasts; actives raise or lower the signal. In a few lines:
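Skin co-culture (keratinocytes + foreskin fibroblasts), human primary; 24 h post-dose; uPA by ELISA; gain/loss fit vs DMSO baseline.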

Read-out in the next assay: CD40, CD40 (gene 958)
Nature of the assay: BSK_LPS_CD40: BioMAP Diversity Plus: LPS Assay for CD40 Biomarker Activity (AID 2283076). The conditions noted are these: primary human HUVEC with PBMC; actives raise or lower the signal. In a few lines: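 HUVEC plus PBMC co-culture stimulated with LPS; CD40 quantified by ELISA 24 h after compound dosing. Fitting was bidirectional relative to DMSO. SRB staining of parallel cultures flagged overt cytotoxicity.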

Read-out in assay [19]: TIMP metallopeptidase inhibitor 2 (TIMP2), TIMP2 (gene 7077)
Description: BSK_KF3CT_TIMP2: BioMAP Diversity Plus: KF3CT Assay for TIMP metallopeptidase inhibitor 2 (TIMP2) Biomarker Activity (AID 2283071). The note with it: primary human keratinocytes with fibroblasts; actives raise or lower the signal. In a few lines:
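TIMP-2 measured by ELISA at 24 h in human keratinocyte/fibroblast primary co-cultures exposed to chemicals. Both increases and decreases were fitted against DMSO. Parallel cultures were stained with SRB for total protein as an overt-cytotoxicity check.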

Calls of active or inactive are those of the source. Rule for the calls: active = hit-call score of the fitted dose curve at least 0.9, where 1 is the maximum; inactive = score below 0.9.

As for `CCN(CC)CCOc1ccc(C(=C(Cl)c2ccccc2)c2ccccc2)cc1`, in assay [1], the result was inactive. Moreover, the AC50 was 13 µM (active) in assay [2]; 0.123 µM (active) in [3]; 10.4 µM (active) in assay [4]; 11.6 µM (active) in [5]; 13.6 µM (active) in assay [6]; 13 µM (active) in [7]. Further, the AC50 in assay [8] was 13.2 µM (active); in [9] it was 14.1 µM (active); in assay [10] it was 9.48 µM (active); in assay [11], 14 µM (active); in assay [12], 13.5 µM (active); in [13], 12 µM (active). Also, the AC50 was 14.5 µM (active) in assay [14]; 12.4 µM (active) in assay [15]; 14.3 µM (active) in assay [16]; 11.7 µM (active) in assay [17]; 13.7 µM (active) in [18]; 8.67 µM (active) with CD40, CD40 (gene 958).

Take `CC(=O)[C@@]1(O)CC[C@H]2[C@@H]3CCC4=CC(=O)CC[C@]4(C)[C@H]3CC[C@@]21C`: the outcome in assay [1], in [2], in assay [3], in [4], in assay [5] and in [6] was inactive. The outcome in assay [7], in [8], in assay [9], in assay [10], in assay [11] and in [12] was inactive. For the same compound, the result in [13], in assay [14], in [19], in assay [15], in assay [16] and in assay [17] was inactive. For the same compound, the outcome was “inactive” in [18] and “inactive” with CD40, CD40 (gene 958).

`Cc1ccc(-c2cc(C(F)(F)F)nn2-c2ccc(S(N)(=O)=O)cc2)cc1`: the outcome in assay [1], in [2], in assay [3], in assay [4], in [5] and in [6] was inactive. In addition, the result in [7], in assay [8], in assay [10], in assay [11], in assay [12] and in [13] was inactive. Further, the outcome in assay [14], in [15], in assay [16], in assay [17] and in [18] was inactive. Also, the AC50 with CD40, CD40 (gene 958) was 26.6 µM (active).

For the compound `C#CC(O)C(CC)CCCC` (configuration not stated), the result in assay [1], in assay [2], in assay [3], in assay [4], in assay [5] and in assay [6] was inactive. Besides, the result in [7], in [8], in assay [9], in [10], in assay [11] and in [12] was inactive. Besides, the outcome in [13], in [14], in assay [19], in [15], in [16] and in assay [17] was inactive. Further, the outcome is “inactive” in assay [18] and “inactive” with CD40, CD40 (gene 958).
